Source: PubChem BioAssay (National Center for Advancing Translational Sciences (NCATS))
Sampled rows, rich in hits. Any-hit rate of the full collection: about 2.8%.
SNCA viab count: GF-AFC viability counterscreen for inhibitors of alpha-synuclein gene (SNCA) expression; HEK-293-SNCA-luc viability, GF-AFC fluorescence, 24 h; Potency, µM (series often up to 57.1 µM), for the others: top-dose activity change, negative = cytotoxicity, usual class: cytotoxic; hit rate 0.12% among 150,000; AID 1671193, 2021;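 further: potency means the concentration at half of the fitted maximal effect; 0% = DMSO-treated cells and -100% = medium-only wells without cells; nearly all actives have a fitted effect of over 30% in size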
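Cytotoxicity counterscreen: after 24 h compound treatment of genome-edited SNCA-luciferase HEK-293 cells, live-cell protease substrate GF-AFC read by fluorescence after 30 min; activity scaled between DMSO (0%) and medium-only (-100%), curves Hill-fitted.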
KDM5B inh: Primary screen for KDM5B Histone Demethylases FDH-coupled qHTS. Lysine-specific demethylase 5B (Homo sapiens), Q9UGL1. KDM5B demethylase, FDH-coupled NADH fluorescence (FDH is formaldehyde dehydrogenase). Potency, µM (doses to about 57.7 µM), usual class: inhibitors. hit rate 2.6% among 220,000. AID 1347165, 2019; further: potency means the concentration at half of the fitted maximal effect; 0% is about no effect; nearly all actives have a fitted effect of over 70% in size
Target sequence (Q9UGL1 whole entry, looked up): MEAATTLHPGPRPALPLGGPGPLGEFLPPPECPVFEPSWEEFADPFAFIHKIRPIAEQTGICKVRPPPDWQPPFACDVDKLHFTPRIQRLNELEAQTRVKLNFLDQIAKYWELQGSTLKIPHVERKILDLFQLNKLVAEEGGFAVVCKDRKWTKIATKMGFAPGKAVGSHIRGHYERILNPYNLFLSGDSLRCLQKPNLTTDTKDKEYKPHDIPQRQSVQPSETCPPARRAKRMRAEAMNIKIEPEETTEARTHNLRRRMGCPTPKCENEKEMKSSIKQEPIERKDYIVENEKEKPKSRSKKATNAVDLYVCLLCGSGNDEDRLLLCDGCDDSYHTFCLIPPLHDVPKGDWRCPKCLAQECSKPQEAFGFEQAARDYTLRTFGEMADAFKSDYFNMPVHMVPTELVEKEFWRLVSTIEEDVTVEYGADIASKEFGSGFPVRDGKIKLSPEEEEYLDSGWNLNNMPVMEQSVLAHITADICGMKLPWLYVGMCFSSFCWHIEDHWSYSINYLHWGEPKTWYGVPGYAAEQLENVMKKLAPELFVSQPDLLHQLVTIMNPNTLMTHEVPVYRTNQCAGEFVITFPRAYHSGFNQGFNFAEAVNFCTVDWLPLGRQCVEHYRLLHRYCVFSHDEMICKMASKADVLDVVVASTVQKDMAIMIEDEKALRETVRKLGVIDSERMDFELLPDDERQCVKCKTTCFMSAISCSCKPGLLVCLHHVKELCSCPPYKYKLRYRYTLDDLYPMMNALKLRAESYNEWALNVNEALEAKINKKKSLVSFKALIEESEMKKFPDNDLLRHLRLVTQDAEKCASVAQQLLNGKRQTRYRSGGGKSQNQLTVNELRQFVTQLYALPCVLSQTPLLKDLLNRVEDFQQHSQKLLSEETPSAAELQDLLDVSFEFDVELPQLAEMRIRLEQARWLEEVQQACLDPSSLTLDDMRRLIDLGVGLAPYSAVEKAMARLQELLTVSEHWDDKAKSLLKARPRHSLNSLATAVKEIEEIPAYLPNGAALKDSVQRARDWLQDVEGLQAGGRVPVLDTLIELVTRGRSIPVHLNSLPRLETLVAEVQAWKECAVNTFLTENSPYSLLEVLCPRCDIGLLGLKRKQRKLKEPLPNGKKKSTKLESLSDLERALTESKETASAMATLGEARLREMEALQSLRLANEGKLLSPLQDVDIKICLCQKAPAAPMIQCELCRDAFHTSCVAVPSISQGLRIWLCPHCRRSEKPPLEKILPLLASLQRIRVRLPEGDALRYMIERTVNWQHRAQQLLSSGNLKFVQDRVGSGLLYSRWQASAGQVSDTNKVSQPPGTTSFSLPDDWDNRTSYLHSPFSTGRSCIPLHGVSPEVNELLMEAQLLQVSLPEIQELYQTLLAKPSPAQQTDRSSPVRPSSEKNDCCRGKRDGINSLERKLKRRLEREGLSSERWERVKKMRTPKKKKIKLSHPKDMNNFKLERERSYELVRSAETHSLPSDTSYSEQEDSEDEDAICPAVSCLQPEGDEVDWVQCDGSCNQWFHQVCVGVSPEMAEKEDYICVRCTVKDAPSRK
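Coupled FDH/NAD⁺ fluorescence readout. KDM5BΔAP 200 nM final; compound titration, 10 min RT preincubation; substrate mix 12.5 µM H3K4me3, 25 µM 2-OG, 50 µM Fe(II), 100 µM ascorbate, 0.25 mM NAD⁺, 0.25 U/mL FDH; ΔRFU over 30 min.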
SNCA expr inh: Primary qHTS assay for inhibitors of alpha-synuclein gene (SNCA) expression. hit rate 0.17% among 140,000. Potency, µM (highest dose often 57.2 µM), for inactives: at the highest dose activity change, negative = inhibition, most hits filed as inhibitors. HEK-293 SNCA-luciferase knock-in, luminescence, 24 h;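 further: potency means the concentration at half of the fitted maximal effect; plate controls were DMSO cells for no effect and cell-free wells for full effect; nearly all actives have a fitted effect of over 45% in size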
IP6K1 inhibitor: Primary qHTS assay for small molecule inhibitors of Inositol hexaphosphate kinase 1 (IP6K1); Inositol hexakisphosphate kinase 1 (Homo sapiens), Q92551; IP6K1 kinase, ADP-Glo luminescence, 2 h; stronger effect = lower value; activity change, % (series mostly up to about 58 µM); hit rate 0.81% among 140,000; AID 1645851, 2021; in the data active means activity change below about -25%; further: on the % scale 0 is the no-effect control and ±100 the full control effect
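ADP-Glo luminescence measures ADP made by human IP6K1 during a 2 h RT reaction with ATP/IP6 (mix at 1.3 mM/130 uM); top library doses 57.5 and 19.1 uM final.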
Numbers without * were called inactive; i = inactive; ? = inconclusive; . = not tested or not shown; ! = repeats disagree; [ ] = another dose, or the depositor's remark. Unless noted, the call rests on the fitted dose curve; in most records, active means well fitted curve in the direction sought with a large enough effect; inconclusive means small, poorly fitted or top-dose-only effect, or another doubt; inactive means no such curve, though single readings can be large; an effect the other way counts as inactive or inconclusive.

SMILES	SNCA viab count	KDM5B inh	SNCA expr inh	IP6K1 inhibitor
N#Cc1cccc(-c2cn3c(n2)N(C(=O)C2CCCO2)CCC3)c1 (stereo unspecified)	1%	32µM*	22%	-16
CCC(C(=O)NCc1nnc2ccc(-c3ccccc3)nn12)c1ccccc1 (stereo unspecified)	3%	22µM*	-15%	40
O=C(NCC1Cn2cccc2C(=O)N1Cc1ccccc1)C1CC1 (stereo unspecified)	1%	i	4%	1
Cc1ccc2nc(C)c(C)c(C(=O)NCc3nc(-c4ncccn4)no3)c2c1	-7%	28µM*	11%	-1
CCCCCCCCS(=O)CCCCCCCC	.	i	.	.
COCc1cc(=O)n(CC(=O)Nc2cccc(Br)c2)c(N2CCOCC2)n1	0%	28µM*	-3%	34
CC(C)c1nccn1CCCNC(=O)c1ccc(-c2ccc(F)cc2)nc1	?	i	4%	-5
Cc1cccc(-c2nc3cnccn3c2NCCC(=O)N2CCCCC2)c1	23%	28µM*	0%	6
O=C(CCc1nnc2ccc(NCc3ccc4c(c3)OCO4)nn12)N1CCC2(CC1)OCCO2	.	i	.	.
Fc1ccc(-c2noc([C@@H]3Cc4nc[nH]c4CN3Cc3cc4ccccc4o3)n2)cc1Cl	8%	28µM*	56%	12
O=C(c1ccc2c(c1)OCO2)N1C[C@@H]2C[C@H](C1)c1ccc(-c3cccc(C(F)(F)F)c3)c(=O)n1C2	2%	28µM*	-4%	3
Cc1ccc(CN2CCc3nc(C(=O)Nc4ccccc4)oc3CC2)cc1	-11%[87.6 µM]	35µM*	59%[87.6 µM]	10
Cn1c(=O)c2c(nc(CN3CCN(Cc4ccccc4)CC3)n2CCc2ccccc2)n(C)c1=O	.	i	.	.
O=C(NCC1(COc2cnccn2)C[C@@H](O)[C@@H](O)C1)C1CCOCC1 (stereo partly specified)	0%[87.6 µM]	?	22%[87.6 µM]	-15
COc1ccc(-c2ccnc3nc(Cc4ccc(F)cc4)nn23)cc1OC	-4%	28µM*	8%	-8
COC(=O)[C@@H]1Cc2ncn(C(C)C)c2CN1S(C)(=O)=O	5%[87.6 µM]	i	3%[87.6 µM]	-1
O=C(NCCN1CCOCC1)c1ccc(-c2ccc(N3CCSCC3)nc2)cc1	-1%	28µM*	23%	11
CNC(=O)[C@@H]1CN(C(=O)c2cc3cc(OC)ccc3[nH]2)C[C@H]1COC	-1%	32µM*	-8%	7
CC(SC(C)c1ccc(Cl)cc1)C(=O)NC(N)=O (stereo unspecified)	.	i	.	.
Cc1ccc(C)c(N2CCN(c3nc4ccccc4c(=O)n3-c3ccccc3)CC2)c1	25%	?	2.5µM*	-8
COC(=O)CNC(=O)c1nc(-c2cccc(C(F)(F)F)c2)c2cnccn12	-24%	28µM*	50%	0
Cc1cccc(C(=O)OC(C(N)=O)c2ccccc2)c1 (stereo unspecified)	.	i	.	.
CN(Cc1ccco1)C(=O)c1cccc(S(=O)(=O)N2CCCCC2)c1	.	i	.	.
Cc1cc(C)cc(Nc2nc(-c3cccnc3)nc3ccccc23)c1	.	i	.	.
CCN(CC)C(=O)C(NC(=O)c1cccs1)C1CCN(C(=O)CCc2ccccc2)CC1 (stereo unspecified)	-20%	i	-26%	24
SMILES	SNCA viab count	KDM5B inh	SNCA expr inh	IP6K1 inhibitor
CCC(C(=O)N1CCN(c2ccccc2)CC1)n1nc(C)n2c(cc3sccc32)c1=O (stereo unspecified)	-16%	i	-5%	-8
CCCS(=O)(=O)Nc1ccc2n(c1=O)C[C@H]1C[C@@H]2CN(C(=O)c2ccc(-c3ccccc3)cc2)C1	1%	20µM*	38%	-10
CC1(CCCCc2ccccc2)COc2ccc(C(=O)NC3CCC(O)CC3)cc2N1 (stereo unspecified)	-6%[87.6 µM]	40µM*	?	8
O=C(NCc1cccc(Cl)c1)C1(c2ccc(Cl)cc2)CCOCC1	.	.	.	28
CCCOC(=O)c1ccc(NC(=O)NC(c2ccccc2)c2nccn2C)cc1 (stereo unspecified)	.	i	.	.
O=C(Cc1c[nH]c2ccccc12)N1CCCC2(C1)Nc1cccnc1NC2=NC1CCCC1 (stereo unspecified)	-13%	?	33%	1
Cc1ccc(-c2cc(C(=O)N3CCN(C(=O)c4ccc(Br)o4)CC3)[nH]n2)cc1C	.	i	.	.
Cc1cccc(NC(=O)N2CCc3c(c4cc(F)ccc4n3C)C2)c1	-8%	32µM*	29%	0
CC(C)NC(=O)CSc1ncc(-c2ccc(Br)cc2)o1	.	i	.	.
O=S(=O)(c1cccnc1)N1CCc2onc(-c3cccc4ccccc34)c2C1	5%	32µM*	9%	7
CCCNC(=O)C(C)(C)Oc1nn(Cc2ccccc2)c2ccc(COC)cc12	-3%[87.6 µM]	32µM*	10%[87.6 µM]	-8
CCc1cccc(NC(=O)N2CCc3c(c4cc(F)ccc4n3C)C2)c1	-2%	25µM*	?	-5
CCN(CC)c1cc(CCC(=O)NCCOC)ccn1	13%	18µM*	30%	-8
CCc1ccc(CNC(=O)C2CCN(C(=O)N3CC(CC)Oc4ccc(C)cc43)CC2)cc1 (stereo unspecified)	?	i	?	4
CC(C)(C)CC(=O)N1CCN2C(=O)c3cc(-c4ccccc4)ccc3NC(=O)[C@H]2C1	-4%[87.6 µM]	32µM*	-25%[87.6 µM]	2
Cc1ccccc1CN1CCC2(CC1)Cc1ccccc1CNC2=O	-12%	i	0%	15
COc1ccc(-c2cc(C(=O)NCc3c(C)cc(C)[nH]c3=O)c3c(c2)N(C)CCO3)cn1	-7%[87.6 µM]	35µM*	23%[87.6 µM]	-20
Cc1ccc2c(C(=O)NCc3cccc(Cl)c3)cc(NC(=O)C(C)C)cc2n1	7%	25µM*	-3%	28
Cc1csc(CNC(=O)c2scnc2C)n1	.	i	.	.
FC(F)Sc1ccc(NC(=S)NCCC2=CCCCC2)cc1	.	i	.	.
CCCNc1cc(N2CCC(CCC(=O)Nc3cccc(C)c3)CC2)ncn1	-2%	i	2µM*	-1
Cc1ccc(C(=O)N2CCC(CCC(=O)N3CCN(c4ccccn4)CC3)CC2)cc1	-1%	28µM*	77%	22
CCc1ccccc1NC(=O)COC(=O)c1ccc2ccccc2n1	.	i	.	.
COc1cccc(-c2nc3cnccn3c2NCCC(=O)Nc2cccc(Cl)c2)c1	?	28µM*	-1%	2
Cc1occc1-c1nc2ncccc2[nH]1	8%[87.6 µM]	32µM*	-14%[87.6 µM]	0
COc1ccccc1/C=C(\C)C(=O)c1c(C)cc(C)[nH]c1=O	.	i	.	.
Cc1noc(C)c1-c1cc(-c2cnn(C)c2)cn2cncc12	11%[87.6 µM]	40µM*	-6%[87.6 µM]	-13
